This is one part of the list. Activity calls are given as the source filed them. Rule as the data show it, unless noted: active = activity above about 50%; inactive = the rest.
What was measured:
[1] = molecular target: Tumor necrosis factor receptor superfamily member 10B (Homo sapiens) (UniProt O14763); test: caspase-8 TRAIL sensitization, hit retest, confirmation, cell-based, NB7+caspase-8, with/without TRAIL, luminescence panel (AID 651596); conditions: NB7 neuroblastoma + caspase-8, TRAIL sensitization, luminescence viability, with TRAIL, mean of runs, at 10 µM, stronger effect = higher value
[2] = as above; conditions: NB7 neuroblastoma + caspase-8, without TRAIL, luminescence viability, without TRAIL, mean of runs, at 10 µM
[3] = molecular target: Tumor necrosis factor receptor superfamily member 10B (Homo sapiens) (UniProt O14763); test: TRAIL sensitizers in caspase-8 expressing neuroblastoma cells, dose response, NB7 cells plus caspase-8, luminescence, panel (AID 652002); conditions: NB7 neuroblastoma +caspase-8, TRAIL sensitization, luminescence viability, NB7+Caspase-8, with TRAIL, run 1; at 12.5 µM (top of the series)
[4] = molecular target: Tumor necrosis factor receptor superfamily member 10B (Homo sapiens) (UniProt O14763); test: as above; conditions: NB7 neuroblastoma +caspase-8, TRAIL sensitization, luminescence viability, NB7+Caspase-8, with TRAIL, run 2; at 12.5 µM (top of the series)
[5] = as above; conditions: NB7 neuroblastoma +caspase-8, no TRAIL, compound-alone cytotoxicity counter-screen, luminescence viability, NB7+Caspase-8, run 1; at 12.5 µM (top of the series) unless noted
[6] = as above; conditions: NB7 neuroblastoma +caspase-8, no TRAIL, compound-alone cytotoxicity counter-screen, luminescence viability, NB7+Caspase-8, run 2; at 12.5 µM (top of the series) unless noted
[7] = molecular target: COP9 signalosome complex subunit 5 (Homo sapiens) (UniProt Q92905); test: Csn5 deneddylation inhibitors, confirmation, biochemical, fluorescence polarization, single concentration, SCF-Nedd8OG substrate (AID 720654; in the data active = inhibition above about 50%;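 also: 0% = DMSO with enzyme and 100% = no enzyme wells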); conditions: Csn5 deneddylation of SCF-Nedd8OG, 90 min, at 16.6 µM, stronger effect = higher value
[8] = molecular target: 72 kDa type IV collagenase (Homo sapiens) (UniProt P08253); test: MMP-2 protease inhibition counter-screen, confirmation, counter-screen for CSN deneddylation inhibitor project, biochemical, fluorescence, single concentration (AID 720655;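 active = corrected plate-normalized z-score of 5 or more, or -5 or less, or inhibition of 15% or more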;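 also: plate controls were DMSO wells with enzyme for no effect and buffer wells lacking MMP-2 for full effect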); conditions: recombinant MMP-2, FRET substrate fluorescence, 60 min; at 16.6 µM
Prothrombin (Bos taurus) = Prothrombin (Bos taurus) (UniProt P00735); test: bovine thrombin inhibition counter-screen, confirmation, counter-screen for CSN deneddylation inhibitor project, biochemical, fluorescence polarization, single concentration (AID 720656;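 active = inhibition at or above a set limit, with a fluorescence interference ratio between 0.5 and a set maximum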); conditions: bovine thrombin cleavage of Ub4-pepOG, at 16.6 µM, stronger effect = higher value
Chain of Prothrombin (Bos taurus) (P00735 whole entry, looked up): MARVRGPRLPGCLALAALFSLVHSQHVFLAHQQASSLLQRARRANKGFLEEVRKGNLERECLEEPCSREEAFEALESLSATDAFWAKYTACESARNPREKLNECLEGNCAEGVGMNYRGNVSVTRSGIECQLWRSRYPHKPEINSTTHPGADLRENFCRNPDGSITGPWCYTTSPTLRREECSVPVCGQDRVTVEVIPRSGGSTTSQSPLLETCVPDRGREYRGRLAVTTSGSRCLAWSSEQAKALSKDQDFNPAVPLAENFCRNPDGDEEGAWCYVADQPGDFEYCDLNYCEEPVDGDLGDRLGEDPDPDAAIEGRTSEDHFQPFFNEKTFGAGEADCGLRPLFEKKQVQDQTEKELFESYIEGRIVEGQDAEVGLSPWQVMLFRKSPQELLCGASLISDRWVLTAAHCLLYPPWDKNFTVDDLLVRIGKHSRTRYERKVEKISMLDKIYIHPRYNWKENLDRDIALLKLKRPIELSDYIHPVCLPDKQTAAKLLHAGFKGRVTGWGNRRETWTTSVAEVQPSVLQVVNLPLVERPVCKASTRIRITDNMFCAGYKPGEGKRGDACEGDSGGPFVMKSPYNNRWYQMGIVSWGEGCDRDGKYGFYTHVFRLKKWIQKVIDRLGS

Chain of 72 kDa type IV collagenase (Homo sapiens) (P08253 whole entry, looked up): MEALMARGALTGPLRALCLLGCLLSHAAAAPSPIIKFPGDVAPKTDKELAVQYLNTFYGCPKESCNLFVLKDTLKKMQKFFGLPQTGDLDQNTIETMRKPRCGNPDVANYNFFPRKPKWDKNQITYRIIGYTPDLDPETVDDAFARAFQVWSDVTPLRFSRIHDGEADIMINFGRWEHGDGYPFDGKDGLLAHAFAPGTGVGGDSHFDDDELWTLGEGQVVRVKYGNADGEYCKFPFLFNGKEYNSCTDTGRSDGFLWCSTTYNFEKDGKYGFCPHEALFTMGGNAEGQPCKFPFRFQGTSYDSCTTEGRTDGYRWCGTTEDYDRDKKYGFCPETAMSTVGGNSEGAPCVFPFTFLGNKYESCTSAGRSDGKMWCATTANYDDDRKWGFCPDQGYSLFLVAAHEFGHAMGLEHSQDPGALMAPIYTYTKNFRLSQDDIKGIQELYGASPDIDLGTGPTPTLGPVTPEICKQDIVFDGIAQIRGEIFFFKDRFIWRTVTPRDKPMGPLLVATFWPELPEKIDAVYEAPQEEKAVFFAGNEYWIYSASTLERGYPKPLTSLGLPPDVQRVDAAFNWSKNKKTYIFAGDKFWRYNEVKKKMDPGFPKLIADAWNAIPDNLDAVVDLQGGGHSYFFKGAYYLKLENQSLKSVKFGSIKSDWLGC
Chain of Tumor necrosis factor receptor superfamily member 10B (Homo sapiens) (O14763 whole entry, looked up): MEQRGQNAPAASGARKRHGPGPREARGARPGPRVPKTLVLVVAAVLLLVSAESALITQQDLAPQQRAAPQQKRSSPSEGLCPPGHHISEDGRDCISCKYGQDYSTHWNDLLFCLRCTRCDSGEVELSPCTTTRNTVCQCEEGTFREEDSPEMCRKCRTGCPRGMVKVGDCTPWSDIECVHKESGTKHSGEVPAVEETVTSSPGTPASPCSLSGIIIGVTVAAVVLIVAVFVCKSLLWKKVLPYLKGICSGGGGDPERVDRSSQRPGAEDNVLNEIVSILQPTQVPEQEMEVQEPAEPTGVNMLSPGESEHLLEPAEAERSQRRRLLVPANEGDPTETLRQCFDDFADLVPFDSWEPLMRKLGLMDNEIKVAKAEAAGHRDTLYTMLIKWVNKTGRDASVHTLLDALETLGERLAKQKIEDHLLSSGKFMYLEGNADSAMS
Chain of COP9 signalosome complex subunit 5 (Homo sapiens) (Q92905 whole entry, looked up, one chain of several): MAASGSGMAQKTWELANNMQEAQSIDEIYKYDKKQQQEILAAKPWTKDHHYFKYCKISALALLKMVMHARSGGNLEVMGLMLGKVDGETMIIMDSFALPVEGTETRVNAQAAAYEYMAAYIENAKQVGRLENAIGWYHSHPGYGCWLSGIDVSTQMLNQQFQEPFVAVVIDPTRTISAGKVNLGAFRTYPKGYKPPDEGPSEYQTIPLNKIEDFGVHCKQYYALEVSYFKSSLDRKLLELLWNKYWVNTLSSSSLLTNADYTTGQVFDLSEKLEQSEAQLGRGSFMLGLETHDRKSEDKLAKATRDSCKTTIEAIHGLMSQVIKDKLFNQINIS

Work on CCN(CC)c1ccc(/C=N/NC(=O)c2ccco2)cc1 yielded an activity [1] of 56.5%, an activity [2] of 53.3% and an activity, % sensitization [3] of 25%. It also gave an activity, % sensitization [4] of 39.3%, an activity, % sensitization [5] of 34% and an activity, % sensitization [6] of 23.6%.

In the case of O=C(NCC1CCCO1)c1ccc2c3n(nc2c1)-c1ccccc1CO3 (centres undefined), the activity [1] is reported as 52.9%, the activity [2] is reported as 54.6% and the activity, % sensitization [3] is reported as 29.1%. It also gave an activity, % sensitization [4] of 41.5%, an activity, % sensitization [5] of 21% and an activity, % sensitization [6] of 11.7%.

For COc1cccc(C(=O)Nc2ccc(C3CC3(Cl)Cl)cc2)c1 (centres undefined), the activity [1] was 47%, the activity [2] was 46.5% and the activity, % sensitization [3] was 12.6%. The activity, % sensitization [4] was 30.2%, the activity, % sensitization [5] was 5.52% and the activity, % sensitization [6] was 21.8%.

Work on O=C(N/N=C/c1ccc2cccnc2c1)c1ccco1 yielded an activity [1] of 47.2%, an activity [2] of 37% and an activity, % sensitization [3] of 37.5%. For the same molecule, the activity, % sensitization [4] was 50.7%, the activity, % sensitization [5] was 39.1% and the activity, % sensitization [6] was 35.6%.

For Cc1cccc(CC(=O)Nc2cc(C)c3c(=O)oc4ccccc4c3n2)c1, the activity [1] was 67.3%, the activity [2] was 45.5% and the activity, % sensitization [3] was -12.3%. For the same molecule, the activity, % sensitization [4] was -4.35%, the activity, % sensitization [5] was -6.37% and the activity, % sensitization [6] was 0.373%.

Molecule COc1ccc(-c2cc(C(=O)N/N=C/c3cccnc3)c3ccccc3n2)cc1 has an activity [1] of 45.5%, an activity [2] of 40.8% and an activity, % sensitization [3] of 22.7%. The activity, % sensitization [4] was 33.2%, the activity, % sensitization [5] was 21.2% and the activity, % sensitization [6] was 40.4%.

COc1ccc(/C(C)=N/Nc2nncc3ccccc23)cc1 showed an activity [1] of 59.6%, an activity [2] of 49.8% and an activity, % sensitization [3] of 19.4%. The activity, % sensitization [4] was 54.6%, the activity, % sensitization [5] was 27.1% and the activity, % sensitization [6] was 10.8%.

Work on CC(C)(C)OC(=O)[C@H](Cc1ccccc1)NC(=O)c1[nH]cnc1C(=O)Nc1ccccc1F yielded an activity [1] of 54.9%, an activity [2] of 54.8% and an activity, % sensitization [3] of 16.8%. The activity, % sensitization [4] was -4.6%, the activity, % sensitization [5] was 6.22% and the activity, % sensitization [6] was 2.55%.

Molecule COC(=O)[C@]12CCCCC=C1N(Cc1cccc3ccccc13)C(=O)[C@H](CC(=O)NCc1ccc(OC)c(OC)c1)C2 has an activity [1] of 66.4%, an activity [2] of 53% and an activity, % sensitization [3] of 24.8%. It also gave an activity, % sensitization [4] of 43%, an activity, % sensitization [5] of 16.7% and an activity, % sensitization [6] of 36.7%.

O=C1Cc2c(-c3ccccc3)cc(-c3cccc(Cl)c3)nc2-c2ccccc2N1 gave an activity [1] of 52.9%, an activity [2] of 39.5% and an activity, % sensitization [3] of -1.76%. It also gave an activity, % sensitization [4] of -0.0597%, an activity, % sensitization [5] of -14.1% and an activity, % sensitization [6] of -20.4%.

With Cc1cc2nc(-c3ccc(SCC(=O)Nc4nccs4)nc3)[nH]c2cc1C the activity [1] was 58%, the activity [2] was 46.6% and the activity, % sensitization [3] was 5.16%. It also gave an activity, % sensitization [4] of 48.9%, an activity, % sensitization [5] of -17.8% and an activity, % sensitization [6] of 0.327%.

Molecule COc1ccc(/C=N/Nc2nc3ccccc3c(=O)n2-c2ccccc2)cc1OC has an activity [1] of 62.5%, an activity [2] of 48.6% and an activity, % sensitization [3] of 47.9%. It also gave an activity, % sensitization [4] of 45.1%, an activity, % sensitization [5] of 41% and an activity, % sensitization [6] of 44.3%.

COCCNC(=O)c1cc(-c2ccc(-c3ccccc3)cc2)nc2ccccc12 showed an activity [1] of 57.7%, an activity [2] of 44.5% and an activity, % sensitization [3] of 36.7%. The activity, % sensitization [4] was 40.6%, the activity, % sensitization [5] was 51% and the activity, % sensitization [6] was 41.3%.

Work on O=C(Oc1c(CN2CCOCC2)cc(Cl)c2cccnc12)c1cccs1 yielded an activity [1] of 53.1%, an activity [2] of 53.5% and an activity, % sensitization [3] of 24.4%. It also gave an activity, % sensitization [4] of 44.5%, an activity, % sensitization [5] of 8.65% and an activity, % sensitization [6] of -4.1%.

CN(C)c1ccc(N/C=C/C(=O)c2ccco2)cc1 gave an activity [1] of 62.6%, an activity [2] of 22.4% and an activity, % sensitization [3] of 53.8%. The activity, % sensitization [4] was 49.4%, the activity, % sensitization [5] was 18.4% and the activity, % sensitization [6] was 43.5%.

For CSc1ccc(/C=C/c2ccc3cccc(O)c3n2)cc1, the activity [1] was 48.5%, the activity [2] was 53.9% and the activity, % sensitization [3] was 31.9%. It also gave an activity, % sensitization [4] of 41.1%, an activity, % sensitization [5] of 23.2% and an activity, % sensitization [6] of 36.6%.

With Cc1cc(N/N=C/c2ccccc2)nc(NCc2ccccc2)n1 the activity [1] was 53.9%, the activity [2] was 41.1% and the activity, % sensitization [3] was 30.4%. For the same molecule, the activity, % sensitization [4] was 39.6%, the activity, % sensitization [5] was 5.63% and the activity, % sensitization [6] was 26.4%.

CCN(CC)S(=O)(=O)c1ccc(C(=O)OCC(=O)Nc2ccc(-c3nc4ccc(C)cc4s3)cc2)cc1 showed an activity [1] of 68.5%, an activity [2] of 55% and an activity, % sensitization [3] of 20.1%. The activity, % sensitization [4] was -0.711%, the activity, % sensitization [5] was 13.4% and the activity, % sensitization [6] was -8.61%.

For CN(C(=O)COC(=O)c1cnc(Cl)c(Cl)c1)C1CCCCC1, the activity [1] was 68.5%, the activity [2] was 47.4% and the activity, % sensitization [3] was 11.9%. It also gave an activity, % sensitization [4] of 14.2%, an activity, % sensitization [5] of -5.35% and an activity, % sensitization [6] of 13.1%.

With COc1ccc2[nH]c3c(C)c4cc[n+](C)cc4c(C)c3c2c1 the inhibition [7] was -33.2% (inactive), the inhibition [8] was -35.8% (active) and the inhibition (Prothrombin (Bos taurus)) was 12.2% (inactive).

In the case of Cc1ccc(C(=O)O)cc1-c1ccc(/C=C2\SC(=O)N(CC(=O)Nc3ccc4c(c3)OCO4)C2=O)o1, the inhibition [7] is reported as 155% (active), the inhibition [8] is reported as -3.01% (inactive) and the inhibition (Prothrombin (Bos taurus)) is reported as 7.47% (inactive).

COc1ccc(-c2noc(-c3ccc4c(c3)OCO4)n2)cc1 gave an activity [2] of 49.9%.

CCOc1ccc(/C=C/C(=O)Nc2cccc(C(C)=O)c2)cc1 showed an activity [1] of 50.7%, an activity [2] of 37.2% and an activity, % sensitization [3] of 14.7%. It also gave an activity, % sensitization [4] of 23.8%, an activity, % sensitization [5] of 37.9% and an activity, % sensitization [6] of 17.4%.

With C=CCC1=C/C(=C\c2c(N)n3nc(CC(=O)N4CCOCC4)sc3nc2=O)C=C(OC)C1=O the inhibition [7] was 16.7% (inactive), the inhibition [8] was -4.68% (inactive) and the inhibition (Prothrombin (Bos taurus)) was 72.6% (active).

In the case of CC(=O)c1ccc(NC(=O)Nc2cccnc2)cc1, the activity [1] is reported as 52.1%, the activity [2] is reported as 45% and the activity, % sensitization [3] is reported as 32.2%. It also gave an activity, % sensitization [4] of 44.9%, an activity, % sensitization [5] of 35.1% and an activity, % sensitization [6] of 43.9%.

CC(C)CCn1cnc2c([nH]c3cccc(Cl)c32)c1=O gave an activity [1] of 60.6%, an activity [2] of 52.9% and an activity, % sensitization [3] of -14.6%. It also gave an activity, % sensitization [4] of -14%, an activity, % sensitization [5] of -4.11% and an activity, % sensitization [6] of 0.76%.

For CCOC(=O)c1cnc2c(-c3ccccc3)cnn2c1N, the activity [1] was 62.2%, the activity [2] was 54.7% and the activity, % sensitization [3] was 38.5%. The activity, % sensitization [4] was 22.1%, the activity, % sensitization [5] was 13.3% and the activity, % sensitization [6] was 5.35%.

NNC(=O)C1CCCn2c1nc1sc3c(c1c2=O)CCCC3 (centres undefined) showed an activity [1] of 51%, an activity [2] of 52.8% and an activity, % sensitization [3] of 5.3%. For the same molecule, the activity, % sensitization [4] was -9.76%, the activity, % sensitization [5] was -17.6% and the activity, % sensitization [6] was 12.5%.

— PubChem BioAssay
